# Measured values taken from the supplement of paper PMC8728848.
# Many of the other results were omitted from the sample, so the strongest signals are more common in it than they were.
# B1: CLL-1 (Homo sapiens) (protein)
# chain: MWIDFFTYSSMSEEVTYADLQFQNSSEMEKIPEIGKFGEKAPPAPSHVWRPAALFLTLLCLLLLIGLGVLASMFHVTLKIEMKKMNKLQNISEELQRNISLQLMSNMNISNKIRNLSTTLQTIATKLCRELYSKEQEHKCKPCPRRWIWHKDSCYFLSDDVQTWQESKMACAAQNASLLKINNKNALEFIKSQSRSYDYWLGLSPEEDSTRGMRVDNIINSSAWVIRNAPDLNNMYCGYINRLYVQYYHCTYKKRMICEKMANPVQLGSTYFREA
# B2: Ficolin A (Rattus norvegicus), Q9WTS8 (protein)
# chain: MWWPMLWAFPVLLCLCSSQALGQESGACPDVKIVGLGAQDKVAVIQSCPSFPGPPGPKGEPGSPAGRGERGLQGSPGKMGPPGSKGEPGTMGPPGVKGEKGERGTASPLGQKELGDALCRRGPRSCKDLLTRGIFLTGWYTIYLPDCRPLTVLCDMDVDGGGWTVFQRRVDGSINFYRDWDSYKRGFGNLGTEFWLGNDYLHLLTANGNQELRVDLREFQGQTSFAKYSSFQVSGEQEKYKLTLGQFLEGTAGDSLTKHNNMAFSTHDQDNDTNGGKNCAALFHGAWWYHDCHQSNLNGRYLPGSHESYADGINWLSGRGHRYSYKVAEMKIRAS
# Tests used:
# Assay in all cases: glycan array binding signal (z-score within array); higher = stronger binding
# Details in all cases: glycan notation: IUPAC condensed, linker removed
# [1] = molecular target: Fuc(a1-2)[GalNAc(a1-3)]Gal(b1-4)Glc
# In short: (§1)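 From the Consortium for Functional Glycomics database, 3228 arrays were curated, keeping only those whose protein sequence was available. Binding is given as a within-array Z-score averaged across arrays sharing a protein sequence and across linkers. Negative Z-scores can be read as non-binding.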
# [2] = molecular target: Gal(b1-3)GalNAc(b1-4)Gal(b1-4)Glc
# In short: as §1
# [3] = molecular target: Gal(b1-4)GlcNAc(b1-3)Gal(b1-4)[Fuc(a1-3)]GlcNAc(b1-3)Gal(b1-4)[Fuc(a1-3)]GlcNAc
# In short: as §1
# [4] = molecular target: Gal(b1-4)GlcNAc(b1-3)GalNAc
# In short: as §1
# Gal3S6S(b1-4)GlcNAc6S = molecular target: Gal3S6S(b1-4)GlcNAc6S
# In short: as §1
# Glc(a1-4)Glc = molecular target: Glc(a1-4)Glc
# In short: as §1
# GlcNAc(b1-3)GalNAc = molecular target: GlcNAc(b1-3)GalNAc
# In short: as §1
# [5] = molecular target: GlcNAc(b1-3)[GlcNAc(b1-6)]GalNAc
# In short: as §1
# [6] = molecular target: GlcNAc(b1-4)[GlcNAc(b1-6)]GalNAc
# In short: as §1
# [7] = molecular target: Neu5Ac(a2-3)Gal(b1-3)[Fuc(a1-4)]GlcNAc
# In short: as §1
# [8] = molecular target: Neu5Ac(a2-3)Gal(b1-4)GlcNAc
# In short: as §1
# [9] = molecular target: Neu5Ac(a2-3)Gal(b1-4)GlcNAc(b1-3)Gal(b1-4)GlcNAc(b1-3)Gal(b1-4)GlcNAc
# In short: as §1
# [10] = molecular target: Neu5Ac(a2-3)Gal(b1-4)[Fuc(a1-3)]GlcNAc6S
# In short: as §1
# [11] = molecular target: Neu5Ac9Ac(a2-6)Gal(b1-4)GlcNAc
# In short: as §1
# [12] = molecular target: Neu5Gc(a2-6)Gal(b1-4)GlcNAc
# In short: as §1
# [13] = molecular target: Fuc(a1-2)[GalNAc(a1-3)]Gal(b1-4)GlcNAc
# In short: as §1
# Gal(a1-3)Gal(b1-4)Glc = molecular target: Gal(a1-3)Gal(b1-4)Glc
# In short: as §1
# [14] = molecular target: Gal(a1-3)Gal(b1-4)[Fuc(a1-3)]GlcNAc
# In short: as §1
# [15] = molecular target: Gal(b1-3)[Fuc(a1-4)]GlcNAc
# In short: as §1
# Gal(b1-4)Glc6S = molecular target: Gal(b1-4)Glc6S
# In short: as §1
# Glc(b1-4)Glc = molecular target: Glc(b1-4)Glc
# In short: as §1
# [16] = molecular target: GlcNAc(a1-6)Gal(b1-4)GlcNAc
# In short: as §1
# [17] = molecular target: GlcNAc(b1-2)Man(a1-3)[GlcNAc(b1-2)Man(a1-6)]Man(b1-4)GlcNAc(b1-4)GlcNAc
# In short: as §1
# GlcNAc(b1-3)Gal(b1-4)Glc = molecular target: GlcNAc(b1-3)Gal(b1-4)Glc
# In short: as §1
# [18] = molecular target: GlcNAc(b1-3)Gal(b1-4)GlcNAc
# In short: as §1
# [19] = molecular target: Man(a1-2)Man(a1-3)[Man(a1-2)Man(a1-6)]Man(a1-6)[Man(a1-2)Man(a1-2)Man(a1-3)]Man
# In short: as §1
# [20] = molecular target: Neu5Ac(a2-3)Gal(b1-3)[Fuc(a1-4)]GlcNAc(b1-3)Gal(b1-4)[Fuc(a1-3)]GlcNAc
# In short: as §1
# [21] = molecular target: Neu5Ac(a2-3)Gal(b1-3)[Neu5Ac(a2-6)]GalNAc
# In short: as §1
# [22] = molecular target: Neu5Ac(a2-3)Gal(b1-4)GlcNAc(b1-2)Man(a1-3)[Neu5Ac(a2-6)Gal(b1-4)GlcNAc(b1-2)Man(a1-6)]Man(b1-4)GlcNAc(b1-4)GlcNAc
# In short: as §1
# [23] = molecular target: Neu5Ac(a2-3)Gal(b1-4)GlcNAc(b1-3)Gal(b1-3)GlcNAc
# In short: as §1
# [24] = molecular target: Neu5Ac(a2-3)[GalNAc(b1-4)]Gal(b1-4)Glc
# In short: as §1
# Neu5Ac(a2-6)Gal = molecular target: Neu5Ac(a2-6)Gal
# In short: as §1
# Neu5Ac(a2-8)Neu5Ac = molecular target: Neu5Ac(a2-8)Neu5Ac
# In short: as §1
# [25] = molecular target: Neu5Ac(a2-8)Neu5Ac(a2-8)Neu5Ac(a2-3)[GalNAc(b1-4)]Gal(b1-4)Glc
# In short: as §1
# [26] = molecular target: Neu5Ac(b2-6)Gal(b1-4)GlcNAc
# In short: as §1
Binder,glycan array binding signal (z-score) [1],glycan array binding signal (z-score) [2],glycan array binding signal (z-score) [3],glycan array binding signal (z-score) [4],glycan array binding signal (z-score) (Gal3S6S(b1-4)GlcNAc6S),glycan array binding signal (z-score) (Glc(a1-4)Glc),glycan array binding signal (z-score) (GlcNAc(b1-3)GalNAc),glycan array binding signal (z-score) [5],glycan array binding signal (z-score) [6],glycan array binding signal (z-score) [7],glycan array binding signal (z-score) [8],glycan array binding signal (z-score) [9],glycan array binding signal (z-score) [10],glycan array binding signal (z-score) [11],glycan array binding signal (z-score) [12],glycan array binding signal (z-score) [13],glycan array binding signal (z-score) (Gal(a1-3)Gal(b1-4)Glc),glycan array binding signal (z-score) [14],glycan array binding signal (z-score) [15],glycan array binding signal (z-score) (Gal(b1-4)Glc6S),glycan array binding signal (z-score) (Glc(b1-4)Glc),glycan array binding signal (z-score) [16],glycan array binding signal (z-score) [17],glycan array binding signal (z-score) (GlcNAc(b1-3)Gal(b1-4)Glc),glycan array binding signal (z-score) [18],glycan array binding signal (z-score) [19],glycan array binding signal (z-score) [20],glycan array binding signal (z-score) [21],glycan array binding signal (z-score) [22],glycan array binding signal (z-score) [23],glycan array binding signal (z-score) [24],glycan array binding signal (z-score) (Neu5Ac(a2-6)Gal),glycan array binding signal (z-score) (Neu5Ac(a2-8)Neu5Ac),glycan array binding signal (z-score) [25],glycan array binding signal (z-score) [26]
B1,-0.065,-0.279,-0.107,-0.238,3.91,1,-0.228,-0.19,-0.247,1.22,-0.14,2.45,-0.15,-0.216,-0.231,–,–,–,–,–,–,–,–,–,–,–,–,–,–,–,–,–,–,–,–
B2,–,–,–,–,–,–,–,–,–,–,–,–,–,–,–,-0.02,-0.071,-0.105,-0.069,-0.092,-0.11,17.3,-0.048,-0.056,-0.094,-0.092,-0.064,0.325,-0.027,-0.098,0.265,-0.042,0.58,-0.047,1.16
